Bioassay records from PubChem BioAssay.
RAD52 inh: RAD52 DNA annealing inhibitors, primary screen, biochemical, FRET, single point, set 2 | inhibition, % at 18.7 µM | 360,000 compounds, 0.46% hits | recombinant RAD52 DNA annealing, FRET fluorescence;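 active means every replicate showing at least 50% inhibition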
PREPL inh: PREPL enzyme inhibitors, primary screen, biochemical, fluorescence polarization; Prolyl endopeptidase-like (Homo sapiens), Q4J6C6; recombinant PREPL, fluorescence polarization activity-based probe; inhibition, % at 5.96 µM; 320,000 compounds, 0.68% hits; in the data active means inhibition above about 43%;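 further: 0% = enzyme with DMSO and 100% = wells lacking enzyme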
Target sequence (Q4J6C6 whole entry, looked up): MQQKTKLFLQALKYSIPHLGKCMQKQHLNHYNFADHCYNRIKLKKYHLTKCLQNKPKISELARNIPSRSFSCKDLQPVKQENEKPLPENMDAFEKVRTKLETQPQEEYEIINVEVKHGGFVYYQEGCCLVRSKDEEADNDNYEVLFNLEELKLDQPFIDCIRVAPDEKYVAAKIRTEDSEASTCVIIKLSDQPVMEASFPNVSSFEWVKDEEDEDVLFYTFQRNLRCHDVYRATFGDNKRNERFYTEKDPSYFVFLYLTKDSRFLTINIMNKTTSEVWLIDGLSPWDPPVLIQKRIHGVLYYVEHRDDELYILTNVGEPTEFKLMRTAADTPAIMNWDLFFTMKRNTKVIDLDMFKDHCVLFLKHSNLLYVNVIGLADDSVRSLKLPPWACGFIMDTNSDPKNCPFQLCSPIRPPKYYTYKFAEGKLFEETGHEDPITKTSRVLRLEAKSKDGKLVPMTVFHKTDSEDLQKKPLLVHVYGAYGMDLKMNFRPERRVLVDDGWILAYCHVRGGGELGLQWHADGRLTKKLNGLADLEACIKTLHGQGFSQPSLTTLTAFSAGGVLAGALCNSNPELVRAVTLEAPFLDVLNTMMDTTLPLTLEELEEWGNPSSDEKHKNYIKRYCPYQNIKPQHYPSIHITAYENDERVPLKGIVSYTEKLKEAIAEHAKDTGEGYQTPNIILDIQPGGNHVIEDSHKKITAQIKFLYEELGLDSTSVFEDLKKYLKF
FID counter: compounds displacing fluorescent DNA intercalator, primary screen, artefact control for HCV NS3 helicase inhibitor project, biochemical, FID fluorescence | DNA fluorescent intercalator displacement | 290,000 compounds, 0.17% hits | inhibition, % at 7.9 µM; in the data active means inhibition above about 37%;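 further: 0% = vehicle and 100% = reference compound; higher means more ethidium bromide displaced from hairpin DNA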
RAD54 branch: inhibitors of human RAD54 branch migration, primary screen, biochemical, fluorescence, single point; 360,000 compounds, 0.14% hits; inhibition, % at 10.4 µM; RAD54 Holliday junction branch migration, FAM/BHQ fluorescence; DNA repair and recombination protein RAD54-like (Homo sapiens), Q92698;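 active means mean normalized replicate activity at least 40 and at least half of replicates scoring 40 or more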;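 further: 0% = median of neutral control wells and 100% = median of positive control wells; inhibitors cause a drop in the FAM fluorescence signal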
UBC13 polyUb: UBC13 polyubiquitin chain formation inhibitors, primary screen, biochemical, TR-FRET, uHTS; inhibition, % at 20 µM; 330,000 compounds, 0.47% hits; Ubiquitin-conjugating enzyme E2 N (Homo sapiens), P61088; in the data active means inhibition above about 45%, passing the limit was not always enough
MIN6 prolif: inducers of MIN6 beta-cell proliferation, primary screen, ATP luminescence, uHTS | 330,000 compounds, 0.29% hits | proliferation, % at 10 µM | MIN6 cells proliferation, ATPlite luminescence, 48 h; cells starved in 0.2% serum; 100% = growth in 10% serum;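 active means compounds whose signal lies at least 3.5 SD above the mean of all wells on their plate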;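 further: 0% = DMSO-treated cells in low-serum medium and 100% = 10% serum control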
* marks the source's active call; other numbers are inactive results; / = not tested or not shown; ! = repeats disagree. Sampled rows, rich in hits. Any-hit rate of the full collection: about 1.3%.

SMILES	RAD52 inh	PREPL inh	FID counter	RAD54 branch	UBC13 polyUb	MIN6 prolif
CO[C@H]1CN(C)C(=O)c2ccc(NC(=O)c3cnccn3)cc2OC[C@H](C)N(C(=O)C2CC2)C[C@@H]1C	-11	/	/	-1	/	/
CO[C@H]1CN(C)C(=O)c2ccc(NC(C)=O)cc2OC[C@H](C)N(C(=O)C2CCOCC2)C[C@@H]1C	1	/	/	/	/	/
COc1cc2cc(-c3ccc(O)cc3O)nc(C)c2cc1OC	-3	32	-6	36	11	-5
Cc1cccc2sc(N(CCCN(C)C)C(=O)c3ccc(S(=O)(=O)N4CCc5ccccc5C4)cc3)nc12	41	0	38*	9	39	-7
N#C[C@H]1[C@@H](c2ccccc2-c2ccccc2F)[C@H](CO)N1C(=O)C1CCOCC1	-5	/	/	/	/	/
CC(=O)N(CCCc1ccc(C(C)(C)C)cc1)CCCN(C)C	/	34	38*	/	3	-3
CCN1C(=O)[C@H]2[C@@H](c3ccc(-c4ccc(Cl)c(Cl)c4)c(OC)c3)N[C@@](C)(C(=O)OC)[C@H]2C1=O	-85	18	/	-7	9	-8
C[C@@H]1CN([C@@H](C)CO)C(=O)c2cc(NC(=O)Nc3ccccc3)ccc2O[C@@H](C)CCCCO[C@H]1CN(C)S(=O)(=O)c1cn(C)cn1	14	/	/	0	/	/
C#CCOCCOCCOCCNc1nc(N2CCN(C(=O)[C@H](CCCCN)n3cc(C(N)CO)nn3)CC2)nc(N2CCN(C(=O)[C@H](CCCCN)n3cc(C(N)COC(=O)C(F)(F)F)nn3)CC2)n1 (stereo not given in full)	/	0	/	/	76*	-6
CC(=O)N1[C@@H]2c3cccc(=O)n3C[C@H]1[C@H](CO)[C@H]2C(=O)NCC1CCCCC1	63*	/	/	14	/	/
CNCC[C@H](Oc1cccc2ccccc12)c1cccs1	26	12	41*	21	18	-8
COc1cc(/C=C(/C#N)c2nc3ccccc3[nH]2)ccc1OCC(=O)Nc1ccccc1C	-29	14	0	-4	-21	-5
COc1cc(CN2[C@@H]3CNC[C@H]2C3c2ccc(-c3cccc(C)c3)cc2)cc(OC)c1 (stereo not given in full)	59*	/	/	/	/	/
O=C(NCCN1CCCCC1)[C@H]1[C@H](CO)[C@H]2Cn3c(cccc3=O)[C@H]2N1Cc1ccccn1	1	/	/	-6	/	/
CCS(=O)(=O)Nc1ccc2c(c1)C(=O)N(C)C[C@H](OC)[C@H](C)CN(Cc1nccs1)[C@@H](C)CO2	6	/	/	-2	/	/
Cc1cc(Nc2cccc(Cl)c2)nc(NCc2ccccc2)n1	-20	12	31	/	49*	-6
CCNC(=O)C[C@@H]1CC[C@@H]2[C@@H](COc3ccc(NC(=O)Nc4c(C)noc4C)cc3C(=O)N2C)O1	-15	/	/	-8	/	/
C#CCOCCOCCOCCNc1nc(N2CCN(C(=O)CCCCCCCCCCNC(=O)Cn3cc(C[C@@H](C)O)nn3)CC2)nc(N2CCN(C(=O)CCCCCCCCCCNC(=O)[C@H](CCCCN)n3cc(C[C@@H](C)CC)nn3)CC2)n1	/	29	/	-2	122*	-8
Cc1noc(C)c1NC(=O)Nc1ccc2c(c1)CC(=O)N([C@H](C)CO)C[C@@H](C)[C@@H](CN(C)C(=O)Nc1ccccc1)O2	14	/	/	0	/	/
Cc1c(Br)c([N+](=O)[O-])nn1CC(=O)Nc1ccc2nc3n(c(=O)c2c1)CCCC3	-10	15	64*	12	2	3
Cc1ccc2c(c1)[nH]c1c(N3CCN(Cc4ccccc4)CC3)ncnc12	/	55*	0	15	11	-4
N=c1n(Cc2ccc(Cl)cc2)c2ccccc2n1CC(O)COc1ccccc1 (stereo not given)	29	-79	43*	27	32	-6
CN(C)CCCNS(=O)(=O)c1ccc(N2CCC(c3ccc(Cl)cc3)=N2)cc1	/	70*	37*	/	55*	-6
Fc1cccc(CN2[C@@H]3CNC[C@H]2C3c2ccc(-c3cccc(F)c3)cc2)c1 (stereo not given in full)	51*!	/	/	/	/	/
Cc1ccccc1-c1cnc2c(c1)C(=O)N([C@@H](C)CO)C[C@@H](C)[C@H](CN(C)Cc1cncnc1)O2	-1	/	/	-3	/	/
SMILES	RAD52 inh	PREPL inh	FID counter	RAD54 branch	UBC13 polyUb	MIN6 prolif
Nc1nonc1C(=O)NCCNCc1cc(Br)ccc1OCc1ccccc1F	/	-8	40*	10	4	-6
COc1cccc(NC(=O)c2ccccc2NS(C)(=O)=O)c1	-6	4	94*	-5	14	2
O=[N+]([O-])c1cc(Cl)ccc1N1CCCC1	-8	15	3	4	-15	-2
COc1cccc(NC(=O)Nc2ccc3c(c2)OC[C@@H](C)NC[C@H](C)[C@@H](OC)CN(C)C3=O)c1	76*	/	/	1	/	/
C=CCN(CC=C)c1cnn(-c2nc3ccccc3[nH]2)c(=O)c1Cl	-13	5	-8	8	10	-2
CCCCC(=O)N1C/C=C\C(c2ccc(OC)cc2)N(Cc2ccc(F)cc2)C(=O)[C@H]1Cc1ccccc1 (stereo not given in full)	/	36	/	-1	5	-8
COc1ccc2c(c1)c(C(=O)OCCN(C)C)c(C)n2C	/	-2	11	59*	-3	0
COc1ccc2c3c(n(C)c2c1)[C@@H](CO)N(CC1CC1)CC31CCN(C(=O)CN(C)C)CC1	73*	/	/	/	/	/
Cc1ccc(S(=O)(=O)Nc2ccc3c(c2)C(=O)N([C@@H](C)CO)C[C@@H](C)[C@H](CN(C)S(=O)(=O)c2cn(C)cn2)OCCCC[C@@H](C)O3)cc1	-20	/	/	-1	/	/
Cc1cccn2c(=O)c3cc(C(=O)NCc4ccco4)c(=N)n(CCOCCO)c3nc12	/	16	5	73*	-26	0
C/C=C/C(=O)Nc1cccc(C2=NOC3(C2)C[C@H](C(N)=O)N(C(=O)c2ccccc2C(=O)c2ccccc2)C3)c1 (stereo not given in full)	/	/	/	/	52*	-1
O=C(CN1CCN(c2nc(-c3ccccc3)cs2)CC1)Nc1ccc2c(c1)OCO2	/	48*	-9	8	14	-5
CC(=O)NC1=C(N(C)C2CCS(=O)(=O)C2)C(=O)c2ccccc2C1=O (stereo not given)	3	0	-3	-10	-51	0
